From PubChem BioAssay (NCI)
Compounds without any hit were thinned out: in the full panel of roughly 83,000, 20% have a hit.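 Single-dose data. Exposure time 48 hours. Values below 10 considered active.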 Unmarked numbers belong to inactive results. Calls of active or inactive are those of the source.

These compounds were tested on K-562 leukemia (assay: NCI-60 one-dose screen, 48 h (100 = growth as untreated, 0 = no growth, -100 = all killed)). Details: 10 µM unless noted.

Row | Compound | growth
1 | CCCCOc1ccc(NC(=O)n2nc(NC(C)=O)c3cc(NC(C)=O)ccc32)cc1 | 33.7%
2 | CSc1ncnc2c1ncn2C1CCCO1 (stereo not drawn) | 91.2%
3 | Oc1ccccc1N=Cc1c(O)ccc2ccccc12 | 80.3%
4 | Cn1c2ccccc2c2c3[nH]c(=O)[nH]c(=O)c3c3c4ccccc4n(C)c3c21 | 56.1%
5 | CCOC(=O)c1c2ncccc2n2c(=O)n(-c3ccc(Cl)cc3)nnc12 | 77.7%
6 | O=C(COc1cccc(/C=C2/Oc3ccccc3C2=O)c1)Nc1nccs1 | 43.3%
7 | NS(=O)(=O)c1ccc(Nc2nc3n[nH]c(Nc4ccccc4)c3c(=O)[nH]2)cc1 | 96%
8 | OCCNCCNc1c2ccccc2nc2ccccc12 | 69.8%
9 | COc1ccc(OCC(=O)Nc2ccc(-c3nc4ccccc4s3)cc2C)cc1 | 59.5%
10 | CCCCNP1(NCCCC)=NP(NCCCC)(NCCCC)=NP(NCCCC)(NCCCC)=NP(NCCCC)(NCCCC)=N1 | -26.4% (active)
11 | COCCCN=C(N)c1ccc(NC(=O)c2ccc(C(=O)Nc3ccc(C(N)=NCCCOC)cc3)cc2)cc1 | 66.8%
12 | Cn1c2ccccc2c2c3c(c4c5ccccc5[nH]c4c21)C(=O)N(N)C3=O | 49.7%
13 | CCN(CC)Cc1cc(Nc2c3ccccc3nc3cc(Cl)ccc23)ccc1O | -40.8% (active)
14 | COc1nc2c(cc1S(=O)(=O)c1ccccc1)CCc1c-2cnn1-c1ccc(Cl)cc1 | 97.2%
15 | CN(CC(=O)N(Cc1ccc(C2CCCCC2)cc1)c1ccc(C(=O)NO)cc1)S(=O)(=O)c1c(F)c(F)c(F)c(F)c1F | 20.6%
16 | COc1cc(-c2nc3ccccc3s2)ccc1NC(=O)COc1ccc(Cl)cc1 | 74.9%
17 | CSc1[nH]c2ncnc(N)c2c1C#N | 84.6%
18 | O=C1Nc2c(ccc(Cl)c2Cl)/C1=C/c1cc(Br)c(O)c(Br)c1 | 51.8%
19 | NS(=O)(=O)N(c1cc(C(F)(F)F)cc(C(F)(F)F)c1)C1CCN(Cc2ccc(F)cc2)CC1 | 26.1%
20 | COc1nc2c(cc1S(=O)(=O)c1ccccc1)CCc1c-2cnn1Cc1ccccc1 | 38%
21 | CN1CCN(Cc2ccc(NC(=O)c3[nH]ncc3Nc3ccnc4ccsc34)cc2)CC1 | 26.5%
22 | CC1(C)CC(C(=O)OCCCCCCCCCCC[P+](c2ccccc2)(c2ccccc2)c2ccccc2)C(C)(C)N1O (stereo not drawn) | -76.3% (active)
23 | C=CC[N+]1(CC)CCN=C1CCCCCCCCCCCCCCCCC (stereo not drawn) | -66.9% (active)
